Data on 23 molecules can be found in ChEMBL document CHEMBL5606460, “ASAP - DENV-2 NS2B-NS3 protease fluorescence single point” (2024).

Among all 2,000 compounds or so, about 110 (5.5%) showed an effect of 50% or more. The list comes from a sample in which strong results are over-represented; it also holds similar structures and randomly drawn compounds.

In this assay the target is Genome polyprotein (dengue virus type 2) (UniProt P29990).
Setting [1] is: Thailand/16681/1984, Concentration 25.0 uM, Number of replicates 1.0.

Take `COc1ccc(S(=O)(=O)n2nc(OC(=O)c3cccc(-c4ccccc4Cl)c3)cc2N)cc1`: the inhibition (commonly the relative decrease from the control value, in per cent) amounted to 18.8% (Thailand/16681/1984, Concentration 49.5 uM, Number of replicates 2.0, Standard deviation 1.4490153953002987 %); 22.4% (Thailand/16681/1984, Concentration 99.01 uM, Number of replicates 2.0, Standard deviation 0.6098804079928887 %); 25.3% (Thailand/16681/1984, Concentration 198.0 uM, Number of replicates 2.0, Standard deviation 5.725656788050292 %).
For `COc1ccc(S(=O)(=O)N2CCC(C(=O)Nc3nc4ccccc4s3)CC2)cc1`, the inhibition runs as follows: (Thailand/16681/1984, Concentration 49.5 uM, Number of replicates 2.0, Standard deviation 1.3648800018415175 %) 2.28%; (Thailand/16681/1984, Concentration 99.01 uM, Number of replicates 2.0, Standard deviation 0.35874487080545164 %) 4.97%; (Thailand/16681/1984, Concentration 198.0 uM, Number of replicates 2.0, Standard deviation 3.7738315130637563 %) 5.55%.
Consider `C[C@@H](NCc1ccc(C(N)=O)cc1)c1ccc(OCc2ccccc2)cc1`, for which the inhibition reads like this: (Thailand/16681/1984, Concentration 49.5 uM, Number of replicates 2.0, Standard deviation 1.6752456853530722 %) 0.14%; (Thailand/16681/1984, Concentration 99.01 uM, Number of replicates 2.0, Standard deviation 1.116678580733439 %) 0.358%; (Thailand/16681/1984, Concentration 198.0 uM, Number of replicates 2.0, Standard deviation 0.6068608391781741 %) -0.175%.
As for `NC(=O)c1ccc(CNC(=O)c2ccc(OCc3ccccc3)cc2)cc1`, the inhibition (Thailand/16681/1984, Concentration 49.5 uM, Number of replicates 2.0, Standard deviation 3.419970703357444 %) was -0.579%; the inhibition (Thailand/16681/1984, Concentration 99.01 uM, Number of replicates 2.0, Standard deviation 3.9573061855257445 %) is -0.365%; the inhibition (Thailand/16681/1984, Concentration 198.0 uM, Number of replicates 2.0, Standard deviation 3.324054675683989 %) was -1.19%.
As for `CCCC[C@H](N)C(=O)N[C@@H](C(=O)NCc1ccc(C(N)=O)cc1)c1ccc(OCc2ccccc2)cc1`, the inhibition is, setting by setting: (Thailand/16681/1984, Concentration 49.5 uM, Number of replicates 2.0, Standard deviation 0.45534308736890416 %) -4.77%; (Thailand/16681/1984, Concentration 99.01 uM, Number of replicates 2.0, Standard deviation 0.9591594337975816 %) 6.09%; (Thailand/16681/1984, Concentration 198.0 uM, Number of replicates 2.0, Standard deviation 4.328590586700157 %) 82.3%.
As to `NC(=O)c1ccc(CNC(=O)NCc2ccc(OCc3ccccc3)cc2)cc1`, the inhibition was -0.275% (Thailand/16681/1984, Concentration 49.5 uM, Number of replicates 2.0, Standard deviation 0.6584955649548859 %); 0.348% (Thailand/16681/1984, Concentration 99.01 uM, Number of replicates 2.0, Standard deviation 0.579227797958503 %); -0.309% (Thailand/16681/1984, Concentration 198.0 uM, Number of replicates 2.0, Standard deviation 0.34476708449941224 %).
Consider `CCCCCC(=O)N[C@H](C(=O)Nc1ccc(C(N)=O)cc1)c1ccc(OCc2ccccc2)cc1`, for which the inhibition is 0.424% (Thailand/16681/1984, Concentration 49.5 uM, Number of replicates 2.0, Standard deviation 0.6010644427830669 %); 0.131% (Thailand/16681/1984, Concentration 99.01 uM, Number of replicates 2.0, Standard deviation 0.8411278167455505 %); -0.732% (Thailand/16681/1984, Concentration 198.0 uM, Number of replicates 2.0, Standard deviation 0.2400633914962311 %).
Turning to `CCCC[C@H](N)C(=O)N[C@H](C(=O)NCc1ccc(C(N)=O)cc1)c1ccc(OCc2ccccc2)cc1`, the inhibition by setting is: (Thailand/16681/1984, Concentration 49.5 uM, Number of replicates 2.0, Standard deviation 0.2650581585371317 %) -6.18%; (Thailand/16681/1984, Concentration 99.01 uM, Number of replicates 2.0, Standard deviation 5.609533791033077 %) 63.5%; (Thailand/16681/1984, Concentration 198.0 uM, Number of replicates 2.0, Standard deviation 0.01804559465842439 %) 99.8%.
With `COc1ccccc1C1CCN(C(=O)C2CCN(c3ccc(C=O)cc3)CC2)CC1`, the inhibition under setting [1] was found to be 12.3%.
In the case of `CN(C)Cc1ccc(C(=O)Nc2cc(Cl)cc(C(=O)NC(C)(C)CO)c2)[nH]1`, the inhibition runs as follows: (Thailand/16681/1984, Concentration 49.5 uM, Number of replicates 2.0, Standard deviation 0.5051399787428742 %) 0.205%; (Thailand/16681/1984, Concentration 99.01 uM, Number of replicates 2.0, Standard deviation 1.5521383022614499 %) 0.663%; (Thailand/16681/1984, Concentration 198.0 uM, Number of replicates 2.0, Standard deviation 0.5964116239079592 %) 5.64%.
Turning to `CCN(Cc1cc(Br)ccc1F)C(=O)C1CCN(c2ccc(C=O)cc2)CC1`, under setting [1], the inhibition was 15.9%.
Take `Cc1cc(Cl)c2cccc(N)c2n1`: the inhibition reads like this: (Thailand/16681/1984, Concentration 49.95 uM, Number of replicates 2.0, Standard deviation 0.6589137143756747 %) 13.5%; (Thailand/16681/1984, Concentration 99.9 uM, Number of replicates 2.0, Standard deviation 0.20071745394997703 %) 27.6%.
Regarding `Cc1cc(N)c2c(Cl)ccc(Cl)c2n1`, the inhibition reads like this: (Thailand/16681/1984, Concentration 49.95 uM, Number of replicates 2.0, Standard deviation 8.427681720895945 %) -5.26%; (Thailand/16681/1984, Concentration 99.9 uM, Number of replicates 2.0, Standard deviation 7.565581927359314 %) -3.92%.
Consider `Cc1cc(Cl)c2c(N)ccc(C)c2n1`, for which the inhibition reads like this: (Thailand/16681/1984, Concentration 49.95 uM, Number of replicates 2.0, Standard deviation 5.268842944255752 %) 34.7%; (Thailand/16681/1984, Concentration 99.9 uM, Number of replicates 2.0, Standard deviation 0.5758298004935433 %) 94.7%.
Turning to `Cc1cc(CO)c2cccc(Cc3cccc(NC(=O)c4cnn(Cc5c(C)noc5C)c4)c3)c2n1`, the inhibition runs as follows: (Thailand/16681/1984, Concentration 49.95 uM, Number of replicates 2.0, Standard deviation 1.4870028556253494 %) -3.7%; (Thailand/16681/1984, Concentration 99.9 uM, Number of replicates 2.0, Standard deviation 1.816697484259061 %) -0.8%.
In the case of `O=C(Nc1cccc(O)c1)c1cccc(OCc2c(Cl)cccc2Cl)c1`, the inhibition is, setting by setting: (Thailand/16681/1984, Concentration 49.5 uM, Number of replicates 2.0, Standard deviation 2.2599777431890864 %) 6.58%; (Thailand/16681/1984, Concentration 99.01 uM, Number of replicates 2.0, Standard deviation 0.8121141369648937 %) 8.41%; (Thailand/16681/1984, Concentration 198.0 uM, Number of replicates 2.0, Standard deviation 0.4931997238761773 %) 11.9%.
`O=C(Nc1ccc(O)cc1)c1cccc(OCc2c(Cl)cccc2Cl)c1`: the inhibition is, setting by setting: (Thailand/16681/1984, Concentration 49.5 uM, Number of replicates 2.0, Standard deviation 0.38856258601515087 %) 5.85%; (Thailand/16681/1984, Concentration 99.01 uM, Number of replicates 2.0, Standard deviation 1.1651546847054868 %) 9.28%; (Thailand/16681/1984, Concentration 198.0 uM, Number of replicates 2.0, Standard deviation 0.8272279968409002 %) 12.6%.
Take `O=C(O)c1cccc(NC(=O)c2cccc(OCc3c(Cl)cccc3Cl)c2)c1`: the inhibition is 14.9% (Thailand/16681/1984, Concentration 49.5 uM, Number of replicates 2.0, Standard deviation 0.517131041635451 %); 47.1% (Thailand/16681/1984, Concentration 99.01 uM, Number of replicates 2.0, Standard deviation 0.3657402361338958 %); 92.1% (Thailand/16681/1984, Concentration 198.0 uM, Number of replicates 2.0, Standard deviation 0.23203020217005468 %).
Take `Cc1cc(CO)c2cccc(Cc3cccc(NC(=O)[C@@H]4CC(=O)CCN4)c3)c2n1`: the inhibition reads like this: (Thailand/16681/1984, Concentration 49.95 uM, Number of replicates 2.0, Standard deviation 0.827370284601473 %) 15.8%; (Thailand/16681/1984, Concentration 99.9 uM, Number of replicates 2.0, Standard deviation 0.7401310286309556 %) 32.9%.
On to `NCc1cccc(NC(=O)[C@@H](CCC(N)=O)NC(=O)OCc2ccccc2)c1`, for which the inhibition (Thailand/16681/1984, Concentration 49.5 uM, Number of replicates 2.0, Standard deviation 0.6750820884014238 %) was -3.1%; the inhibition (Thailand/16681/1984, Concentration 99.01 uM, Number of replicates 2.0, Standard deviation 2.465072002477128 %) was -1.7%; the inhibition (Thailand/16681/1984, Concentration 198.0 uM, Number of replicates 2.0, Standard deviation 2.5897319885400165 %) is -0.981%.
With `NCc1cccc(NC(=O)[C@@H](NC(=O)OCc2ccccc2)c2ccccc2)c1`, the inhibition came out at 0.869% (Thailand/16681/1984, Concentration 49.5 uM, Number of replicates 2.0, Standard deviation 1.0300513707602847 %); 0.819% (Thailand/16681/1984, Concentration 99.01 uM, Number of replicates 2.0, Standard deviation 0.7240873671299501 %); 0.644% (Thailand/16681/1984, Concentration 198.0 uM, Number of replicates 2.0, Standard deviation 0.6193503939215136 %).
`CCCCCC(=O)N[C@H](C(=O)NCc1cccc(CN)c1)c1ccc(OCc2ccccc2)cc1`: the inhibition is -3.44% (Thailand/16681/1984, Concentration 49.5 uM, Number of replicates 2.0, Standard deviation 0.6286197397778024 %); 65.8% (Thailand/16681/1984, Concentration 99.01 uM, Number of replicates 2.0, Standard deviation 10.030102962525104 %); 98.7% (Thailand/16681/1984, Concentration 198.0 uM, Number of replicates 2.0, Standard deviation 0.2962336766184579 %).
Turning to `NCc1cccc(NC(=O)Cc2ccc(OCc3ccccc3)cc2)c1`, the inhibition is, setting by setting: (Thailand/16681/1984, Concentration 49.5 uM, Number of replicates 2.0, Standard deviation 0.3616312555788717 %) -3.09%; (Thailand/16681/1984, Concentration 99.01 uM, Number of replicates 2.0, Standard deviation 0.27421312838327405 %) -2.89%; (Thailand/16681/1984, Concentration 198.0 uM, Number of replicates 2.0, Standard deviation 0.0354621897496722 %) -1.31%.
